Measurements reported in PubChem BioAssay (NCATS).
Records with an inconclusive call do not appear. Calls of active or inactive are those of the source. Calls follow the shape of the dose curve; as a rule, active = well fitted curve in the direction sought with a large enough effect; inconclusive = small, poorly fitted or top-dose-only effect, or another doubt; inactive = no such curve, though single readings can be large; an effect the other way counts as inactive or inconclusive. Where a SMILES comes first, the peptide text is derived from it.

What was measured:
Es-2 = assay: Primary qHTS to identify gynecologic anti-cancer compounds using libraries of approved drugs and bioactive compounds (AID 1345084); conditions: Gynecologic cancer cell panel viability, ATPlite luminescence, 48 h; series mostly up to 57.5 µM; also: nearly all actives have a fitted effect of over 55% in size
In short: (§1)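 48 h compound exposure at 37 C, 5% CO2; five-point qHTS. ATPlite luminescence readout of cell ATP.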

HeLa = assay: as above; conditions: Gynecologic cancer cell panel viability, ATPlite luminescence, 48 h; series mostly up to 57.5 µM
In short: as §1

Hek293T = assay: as above; conditions: Gynecologic cancer cell panel viability, ATPlite luminescence, 48 h, control line for the selectivity index; series mostly up to 57.5 µM
In short: as §1

JEG-3 = assay: as above; conditions: Gynecologic cancer cell panel viability, ATPlite luminescence, 48 h; series mostly up to 57.5 µM
In short: as §1

OV90 = assay: as above; conditions: Gynecologic cancer cell panel viability, ATPlite luminescence, 48 h; series mostly up to 57.5 µM
In short: as §1

PA-1 = assay: as above; conditions: Gynecologic cancer cell panel viability, ATPlite luminescence, 48 h; series mostly up to 57.5 µM
In short: as §1

Tov-21-G = assay: as above; conditions: Gynecologic cancer cell panel viability, ATPlite luminescence, 48 h; series mostly up to 57.5 µM
In short: as §1

Tov112D = assay: as above; conditions: Gynecologic cancer cell panel viability, ATPlite luminescence, 48 h; series mostly up to 57.5 µM
In short: as §1

[1] = Drug repurposing screens with cells derived from glioblastoma tumor samples (AID 1345199); conditions: GBM patient neurospheres viability, ATP luminescence, 48 h; also: nearly all actives have a fitted effect of over 40% in size
In short: (§2)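 Four patient lines of CD133+ GBM neurospheres were screened at several concentrations; hits were retested in those lines plus three slower-growing GBM lines, using 48-hour treatment and ATP-based viability.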

astro = assay: as above; conditions: viability, ATP luminescence, 48 h; series mostly up to 45.9 µM
In short: as §2

SKOV3 = assay: Primary qHTS to identify gynecologic anti-cancer compounds using libraries of approved drugs and bioactive compounds (AID 1345084); conditions: Gynecologic cancer cell panel viability, ATPlite luminescence, 48 h; series mostly up to 57.5 µM; also: nearly all actives have a fitted effect of over 55% in size
In short: as §1
% is scaled to controls: 0 for no effect and ±100 for the full control effect.

OC[C@H]1O[C@@H](n2cnc3c2NC=NC[C@H]3O)C[C@@H]1O
inactive: Potency (Es-2) | Potency (HeLa) | Potency (Hek293T) | Potency (JEG-3) | Potency (OV90) | Potency (PA-1) | Potency (Tov-21-G) | Potency (Tov112D) | activity, negative = cell killing ([1]; at 45.9 µM (top of the series), tumour line B) 2.62% | activity, negative = cell killing ([1]; at 45.9 µM (top of the series), tumour line D) -21% | activity, negative = cell killing ([1]; at 46 µM (top of the series), tumour line A) -9.89% | activity, negative = cell killing ([1]; at 46.1 µM (top of the series), tumour line C) 8.32% | Potency (astro)

CNC(=O)O[C@H]1COc2ccc(N3CCN(C4COC4)CC3)cc2[C@@H]1NC(=O)c1ccc(F)cc1
inactive: Potency (Es-2) | Potency (HeLa) | Potency (Hek293T) | Potency (JEG-3) | Potency (OV90) | Potency (PA-1) | Potency (Tov-21-G) | Potency (Tov112D)

COc1ccc2c(c1)OC[C@]1(O)c3cc4c(cc3O[C@H]21)OCO4
inactive: Potency (Es-2) | Potency (HeLa) | Potency (Hek293T) | Potency (JEG-3) | Potency (OV90) | Potency (SKOV3) | Potency (Tov-21-G) | Potency (Tov112D)

C[C@@H]1O[C@@H](OC[C@H]2O[C@@H](OCCc3ccccc3)[C@H](O)[C@@H](O)[C@@H]2O)[C@H](O)[C@H](O)[C@H]1O
inactive: Potency (Es-2) | Potency (HeLa) | Potency (Hek293T) | Potency (JEG-3) | Potency (OV90) | Potency (SKOV3) | Potency (Tov-21-G) | Potency (Tov112D)

COC(=O)C1=COC(O[C@@H]2O[C@H](CO)[C@@H](O)[C@H](O)[C@H]2O)/C(=C\COC(=O)c2ccc(OC3OC(CO)C(O)C(O)C3O)c(OC)c2)C1CC(=O)OCCc1ccc(O)cc1 (stereo partly specified)
inactive: activity change, negative = cytotoxicity (Es-2) 1.38% [at 11.6 µM] | activity change, negative = cytotoxicity (HeLa) 2.44% [at 11.6 µM] | activity change, negative = cytotoxicity (Hek293T) 17.6% [at 11.6 µM] | activity change, negative = cytotoxicity (JEG-3) 2.03% [at 11.6 µM] | activity change, negative = cytotoxicity (OV90) 1.39% [at 11.6 µM] | activity change, negative = cytotoxicity (PA-1) -0.972% [at 11.6 µM] | activity change, negative = cytotoxicity (Tov-21-G) 2.92% [at 11.6 µM] | activity change, negative = cytotoxicity (Tov112D) 6.58% [at 11.6 µM]

CC1(C)CC(=O)N(CCCCN2CCN(c3ncccn3)CC2)C(=O)C1
inactive: Potency (Es-2) | Potency (HeLa) | Potency (Hek293T) | Potency (JEG-3) | Potency (OV90) | Potency (SKOV3) | Potency (Tov-21-G) | Potency (Tov112D)

FC(F)(F)c1cc(C(F)(F)F)c2ccc3nc(-c4nnco4)cn3c2n1
inactive: Potency (Es-2) | Potency (HeLa) | Potency (Hek293T) | Potency (JEG-3) | Potency (OV90) | Potency (PA-1) | Potency (Tov-21-G) | Potency (Tov112D)

C=C(C(=O)O)[C@@H]1CC=C2CCC[C@H](C)[C@@]2(C)C1
inactive: Potency (Es-2) | Potency (HeLa) | Potency (Hek293T) | Potency (JEG-3) | Potency (OV90) | Potency (PA-1) | Potency (Tov-21-G) | Potency (Tov112D)

COC(=O)C1=COC(OC2OC(CO)C(O)C(O)C2O)C2C1CC(OC(=O)C(O)CC(=O)O)C2C (stereo unspecified)
inactive: Potency (Es-2) | Potency (HeLa) | Potency (Hek293T) | Potency (JEG-3) | Potency (OV90) | Potency (PA-1) | Potency (Tov-21-G) | Potency (Tov112D)

C[C@@H](Nc1cc(NS(=O)(=O)N2CCC2)nc(SCc2cccc(F)c2F)n1)[C@@H](O)CO
inactive: Potency (Es-2) | Potency (HeLa) | Potency (Hek293T) | Potency (JEG-3) | Potency (OV90) | Potency (PA-1) | Potency (Tov-21-G) | Potency (Tov112D)

C[C@H]1[C@H](C)CC[C@]2(C(=O)O)CC[C@]3(C(=O)O)C(=CCC4[C@@]5(C)CC[C@H](O[C@@H]6O[C@H](C)[C@@H](O)[C@H](O)[C@H]6O)C(C)(C)C5CC[C@]43C)[C@H]12 (stereo partly specified)
inactive: Potency (Es-2) | Potency (HeLa) | Potency (Hek293T) | Potency (JEG-3) | Potency (OV90) | Potency (PA-1) | Potency (Tov-21-G) | Potency (Tov112D)

COc1cc(N2CCC(O)CC2)ccc1Nc1cc(Nc2ccccc2S(=O)(=O)C(C)C)c2cc[nH]c2n1
inactive: Potency (Es-2) | Potency (HeLa) | Potency (Hek293T) | Potency (JEG-3) | Potency (OV90) | Potency (SKOV3) | Potency (Tov-21-G) | Potency (Tov112D)

C[C@@H](O)[C@H](N)C(=O)N1CCC[C@H]1C(=O)N1CCC[C@H]1C(=O)N[C@H](C(N)=O)[C@@H](C)O (H-TPPT-NH2)
inactive: activity change, negative = cytotoxicity (Es-2) -3.74% [at 11.6 µM] | activity change, negative = cytotoxicity (HeLa) 8.64% [at 11.6 µM] | activity change, negative = cytotoxicity (Hek293T) 17.1% [at 11.6 µM] | activity change, negative = cytotoxicity (JEG-3) -0.985% [at 11.6 µM] | activity change, negative = cytotoxicity (OV90) -0.207% [at 11.6 µM] | activity change, negative = cytotoxicity (PA-1) -4.12% [at 11.6 µM] | activity change, negative = cytotoxicity (Tov-21-G) 0.205% [at 11.6 µM] | activity change, negative = cytotoxicity (Tov112D) 6.35% [at 11.6 µM]

CC1(C)CCCC2(C)C3=C(C(=O)OC3O)C(O)CC12 (stereo unspecified)
inactive: Potency (Es-2) | Potency (HeLa) | Potency (Hek293T) | Potency (JEG-3) | Potency (OV90) | Potency (PA-1) | Potency (Tov-21-G) | Potency (Tov112D)

CCN[C@@H]1C[C@H](N)[C@@H](O[C@H]2OC(CN)=CC[C@H]2N)[C@H](O)[C@H]1O[C@H]1OC[C@](C)(O)[C@H](NC)[C@H]1O
inactive: Potency (Es-2) | Potency (HeLa) | Potency (Hek293T) | Potency (JEG-3) | Potency (OV90) | Potency (PA-1) | Potency (Tov-21-G) | Potency (Tov112D)

CCCCN(CCCC)C(=O)CN1C[C@H](c2ccc3c(c2)OCO3)[C@@H](C(=O)O)[C@@H]1c1ccc(OC)cc1
inactive: Potency (Es-2) | Potency (HeLa) | Potency (Hek293T) | Potency (JEG-3) | Potency (OV90) | Potency (PA-1) | Potency (Tov-21-G) | Potency (Tov112D)

COC(=O)C1=CO[C@@H](O[C@@H]2O[C@H](CO)[C@@H](O)[C@H](O)[C@H]2O)[C@@H]2[C@@H](C(=O)OC)[C@@H](O)C(O)[C@H]12 (stereo partly specified)
inactive: Potency (Es-2) | Potency (HeLa) | Potency (Hek293T) | Potency (JEG-3) | Potency (OV90) | Potency (PA-1) | Potency (Tov-21-G) | Potency (Tov112D)
